From PubChem BioAssay
In the library only some 19% were active in any assay of this set; here they are far more common.
TDP1 cell noCPT – qHTS for Inhibitors of human tyrosyl-DNA phosphodiesterase 1 (TDP1): qHTS in cells in absence of CPT; DT40 Tdp1-/- hTDP1 cells, no CPT, ATP luminescence, 48 h; Potency, µM (series often up to 46.2 µM), for the others: at the highest dose activity change, negative = growth inhibition, usual class: inhibitors; 420,000 tested, 15% active; AID 686978, 2013; note: potency is the fitted concentration of half-maximal effect; % is set by controls: 0 for no effect and ±100 for the full control effect; nearly all actives have a fitted effect of over 55% in size
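No-CPT arm: Tdp1-/-;hTDP1 DT40 cells (400/well) plus compounds, incubated ≥48 hr at 37 °C. Readout CellTiter-Glo luminescence.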
IL-1B inflam inh – qHTS for Inhibitors of Inflammasome Signaling: IL-1-beta AlphaLISA Primary Screen. THP-1 LPS/ATP IL-1B secretion, AlphaLISA, 16 h; active compounds read low. activity change, % at 57.5 µM. 360,000 tested, 4.7% active. AID 743279, 2014; in the data active = activity change below about -50%; inconclusive = mostly about -30% to -49%; note: % is set by controls: 0 for no effect and ±100 for the full control effect
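THP-1 cells pretreated 1 hr with compounds (up to 57.5 uM final), then stimulated with LPS (250 ng/mL final) plus ATP (1.25 mM final); secreted IL-1B measured by AlphaLISA after 16 hr, decreased signal indicating inhibition.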
Chronic BCR inh – qHTS Assay to Find Inhibitors of Chronic Active B-Cell Receptor Signaling; 340,000 tested, 0.05% active; ABC-DLBCL IkBa-CBG/CBR reporter, luminescence ratio, 4 h; Potency, µM (titrated, usually from 46.1 µM), without a hit: at the highest dose activity change, negative = inhibition, actives largely listed as inhibitors; active = well fitted inhibition curve with a large enough effect in the signal ratio, with a control signal flat, not every such curve was filed as active; inconclusive = small, poorly fitted or top-dose-only effect, or effect the other way, or a change in a side signal; the % refers to the signal ratio;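 note: potency is the fitted concentration of half-maximal effect; plate controls were basal doxycycline-induced cells for no effect and cells given 10 µM MG132 for full effect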
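TMD8 ABC-DLBCL cells carrying doxycycline-inducible green luciferase fused to IkappaBalpha plus unfused red luciferase were exposed to compounds (up to 46 uM) for 4 hrs at 37C. Activity came from the overlap-corrected green/red luminescence ratio.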
MCF10A rerep – A quantitative high throughput screen for small molecules that induce DNA re-replication in MCF 10a normal breast cells | MCF 10A DNA re-replication, Hoechst nuclear intensity, 48 h | Potency, µM (series often up to 46.1 µM), for inactives: at the top dose activity, positive = re-replication, usual class: activators | 350,000 tested, 2.9% active | AID 624296, 2012; note: potency is the fitted concentration of half-maximal effect; % of control where 0% means no effect; nearly all actives have a fitted effect of over 50% in size
SW480 rereplic – A quantitative high throughput screen for small molecules that induce DNA re-replication in SW480 colon adenocarcinoma cells. 340,000 tested, 1.8% active. SW480 DNA re-replication, Hoechst DNA content imaging, 48 h. Potency, µM (highest dose often 46.1 µM), for inactives: at the highest dose re-replication activation, hits mostly activators; note: potency is the fitted concentration of half-maximal effect; % of control where 0% means no effect; nearly all actives have a fitted effect of over 55% in size
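Cells (250 per well) received 23 nL compound or DMSO by pin tool and were kept 48 hr at 37 C, 5% CO2. Nuclei were then stained with Hoechst for 40 min and scanned for DNA content.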
TDP1 cell CPT – qHTS for Inhibitors of human tyrosyl-DNA phosphodiesterase 1 (TDP1): qHTS in cells in presence of CPT | chicken DT40 Tdp1-/-;hTDP1 cells + 20 nM CPT, ATP luminescence, 48 h | Potency, µM (series often up to 46.2 µM), inactives show top-dose activity change, negative = growth inhibition, most hits filed as inhibitors | 420,000 tested, 12% active | AID 686979, 2013; note: potency is the fitted concentration of half-maximal effect; % is set by controls: 0 for no effect and ±100 for the full control effect; nearly all actives have a fitted effect of over 55% in size
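Chicken DT40 Tdp1-/- cells stably complemented with human TDP1 were seeded at 400 cells/well in medium containing 20 nM camptothecin, exposed to pin-transferred compounds, and grown at 37 °C for at least 48 hr. Viability was read as ATP luminescence.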
* marks the source's active call; other numbers are inactive results; i = inactive; ? = inconclusive; . = no result given; [ ] = dose if it differs, or a comment. Unless noted, calls come from the whole dose curve; as a rule, active = well fitted curve in the direction sought with a large enough effect; inconclusive = small, poorly fitted or top-dose-only effect, or another doubt; inactive = no such curve, though single readings can be large; an effect the other way counts as inactive or inconclusive.

SMILES	TDP1 cell noCPT	IL-1B inflam inh	Chronic BCR inh	MCF10A rerep	SW480 rereplic	TDP1 cell CPT
CCCCN(C(=O)c1ccc2c(c1)S(=O)(=O)N=C1CCCCCN12)c1c(N)n(CCCC)c(=O)[nH]c1=O	-13.9%	5.0	1.3%	-17.5%	-77.1%	6.5%
CCOC(=O)COc1ccc2ccccc2c1/C=C/[N+](=O)[O-]	3.66µM*	-92.1*	?	?	?	5.17µM*
COc1ccc(-c2noc(N3CCC(C(=O)N4CCN(c5cccc(OC)c5)CC4)CC3)n2)cc1	3.26µM*	.	.	.	.	6.51µM*
C[C@@H]1CN([C@@H](C)CO)C(=O)c2cccc(NC(=O)c3nc4ccccc4s3)c2O[C@@H]1CN(C)CC1CC1	?	0.0	-1.2%	-6.5%	0.4%	?
CCc1ccc(CN2CCc3nc(Nc4ccc5c(c4)OCCO5)ncc3C2)cc1	23.1µM*	.	.	.	.	?
C=CCN1C[C@H](C(=O)N(CCCN(C)C)C(=O)NCC)C[C@@H]2c3cccc4[nH]cc(c34)C[C@H]21	-18.2%	.	.	.	.	-6.5%
COc1ccc(C2Nc3ccc(NC(C)=O)cc3C(=O)N2Cc2cccc(Cl)c2)cc1COc1ccc(NC(C)=O)cc1 (centres undefined)	10µM*	.	.	.	.	12.6µM*
O=C1c2oc3ccc(Cl)cc3c(=O)c2C(c2cccc(Br)c2)N1CCO (centres undefined)	?	-28.9	?	-0.4%	-2.0%	25.9µM*
O=C(CCNC(=O)c1ccccc1Cl)Nc1nc2ccc(F)cc2s1	?	-10.8	?	3.8%	14.5%	?
O=C1C=CC(=O)c2c(O)c(N3CCN(CCO)CC3)c(Cl)c(O)c21	0.581µM*	-73.4*	.	0.2%	0.651µM*	0.581µM*
CCCCC[n+]1ccn(C2=C([O-])c3ccccc3C(=O)/C2=N\S(=O)(=O)c2ccc(Br)cc2)c1	?	81.6	8.8%	20.8%	?	10.3µM*
Cc1nn(CCCC(=O)NCc2ccccc2)c(=O)c2cc3sccc3n12	-26.7%	.	.	.	.	1.1%
CN(C(=O)COC(=O)c1ccccc1C(=O)N1CCN(c2ccccc2)CC1)c1ccccc1	?	7.5	3.5%	2.0%	-4.8%	?
CCOP(=O)(OCC)C1NC(=O)N(c2ccccc2)C1=O (centres undefined)	4.6%	10.7	0.1%	2.4%	4.7%	2.3%
Cn1c(C(=O)NCc2cccc(F)c2)cc2cc(S(=O)(=O)N3CCCCC3)ccc21	23.1µM*	.	.	.	.	?
Cc1ccc(C)c(S(=O)(=O)n2nc(C)c(S(=O)(=O)N3CCCCCC3)c2C)c1	6.1%	.	.	.	.	-2.4%
CCCN(CC(=O)Nc1ccc(F)c(F)c1F)C(=O)CCc1nc2ccccc2c(=O)[nH]1	-15.4%	13.1	2.0%	-1.3%	-0.6%	?
COc1cccc(NC(=O)CN(C)C(=O)CCCc2nc3ccccc3s2)c1	-16.8%	19.3	-4.6%	0.9%	-1.1%	-17.1%
CC(C)C(=O)NC(c1ccc(N(C)C)cc1)c1ccc2cccnc2c1O (centres undefined)	5.62µM*	.	.	.	.	3.98µM*
CC(CN1C(C)CCCC1C)OC(=O)c1ccc(Cl)cc1Cl (centres undefined)	-3.8%	-1.7	2.9%	12.6%	-18.4%	-27.0%
CC(C)(C)c1ccc(C(=O)C[n+]2ccccc2Cl)cc1	?	.	.	.	.	-22.8%
CCN1CCN(C(c2ccc(F)cc2)c2sc3nc(-c4ccco4)nn3c2O)CC1 (centres undefined)	?	.	?	.	.	-2.3%
COC(=O)c1ccc(Oc2nc(Nc3ccc(C)c(C)c3)nc(N(C)C)n2)cc1	17.8µM*	?	-24.9%	2.6%	?	11.2µM*
CC(=O)Oc1ccc(CC(C(=O)O)N2C(=O)c3ccccc3C2=O)cc1 (centres undefined)	-2.3%	45.7	1.2%	3.0%	-0.9%	5.5%
O=C(/C=C/[C@H]1O[C@@H](n2cnc3c(NC(=O)c4ccccc4)ncnc32)[C@H](O)[C@@H]1O)NCCc1ccc(F)cc1	29.4%	?	.	.	.	13.1%
SMILES	TDP1 cell noCPT	IL-1B inflam inh	Chronic BCR inh	MCF10A rerep	SW480 rereplic	TDP1 cell CPT
Cn1cc(CCC(=O)N2CCCC(N3CCN(c4ccccc4F)CC3)C2)cn1 (centres undefined)	14.0%	11.6	2.2%	3.1%	-21.2%	-10.1%
O=C(Nc1cccc(F)c1)N(Cc1ccc(Cl)cc1)CC(O)C(F)(F)F (centres undefined)	25.9µM*	-17.7	?	5.1%	18.9%	?
O=C(c1cccc(Cl)c1)N1CCC(=O)N([C@H](COCc2cccc(Cl)c2)Cc2ccccc2)CC1	23.1µM*	?	.	.	.	?
N#Cc1c(C#N)c(-c2ccccc2)n(-c2ccccc2)c1N	11.6µM*	-15.1	?	14.8%	-6.6%	14.6µM*
O=C(NCCN1CCNC1=O)c1ccc2sc([C@H]3C[C@H](O)[C@@H](CO)O3)nc2c1	-10.5%	-86.2*	.	.	.	-17.4%
COC(=O)C[C@@H]1CC[C@@H](NC(C)=O)[C@@H](CO)O1	-2.4%	-6.6	.	.	.	-8.1%
COc1ccc(-c2nc3cccc(C)n3c2Nc2ccc(C)cc2)cc1	12.6µM*	.	.	.	.	20µM*
Cc1ccc(Cn2cc(CN3CC(N(C)C)CS3(=O)=O)nn2)cc1 (centres undefined)	-3.5%	17.8	.	.	.	15.3%
CN1CCN(c2ccc(NC(=O)COc3ccccc3Cl)cc2)CC1	16.4µM*	?	3.0%	?	-0.7%	16.4µM*
CC(=O)OC1COC(N2CCc3ccccc32)C(OC(C)=O)C1OC(C)=O (centres undefined)	-8.5%	-7.0	0.8%	-5.7%	3.6%	2.6%
CC(=O)Nc1ccc(NC(=O)c2ccc3c(c2)CCN3S(C)(=O)=O)cc1	-0.5%	5.9	?	1.0%	-5.1%	3.4%
CCOC(=O)C1(Cc2ccccc2)CCN(Cc2ccc3c(c2)OCCO3)CC1	-17.3%	18.5	-4.2%	-9.6%	4.4%	0.4%
FC(F)(F)c1cccc(-n2cc(-c3ccccc3)c3c(N4CCCCC4)ncnc32)c1	23.1µM*	.	8.8%	.	.	?
COc1ccc(CN2C(=O)C(CC(=O)NCC3CCCCC3)CC(C(=O)N3CCOCC3)=C2C)cc1 (centres undefined)	-24.8%	2.9	.	.	.	-9.5%
O=C(Nc1ccccc1)N1CCCC2(CCN(C(=O)c3csnn3)CC2)C1	-1.1%	.	.	.	.	13.7%
O=C(Nc1ccc(O)c2c(=O)cc(-c3ccccc3Cl)oc12)c1ccc(F)cc1	-25.8%	4.2	0.8%	8.7%	-15.9%	-15.4%
